From the supplement of paper PMC11732987, “Enantioselective OTUD7B fragment discovery through chemoproteomics screening and high-throughput optimisation” (Communications Chemistry, 2025)
Unmarked numbers belong to inactive results.

Tests used:
Experiment in all cases: log2 ratio of Biotin-Ahx-Ub-VS probe labelling (fragment/DMSO); higher = less target engagement (more negative = stronger competition), active = hit call of the paper (q ≤ 0.05, log2 ratio ≤ -1)
Conditions in all cases: compound concentration: 200 uM; treatment time: 3 h
ALG13 = biological target: T1, ALG13 (UniProt Q9NP73)
T1 sequence (whole entry): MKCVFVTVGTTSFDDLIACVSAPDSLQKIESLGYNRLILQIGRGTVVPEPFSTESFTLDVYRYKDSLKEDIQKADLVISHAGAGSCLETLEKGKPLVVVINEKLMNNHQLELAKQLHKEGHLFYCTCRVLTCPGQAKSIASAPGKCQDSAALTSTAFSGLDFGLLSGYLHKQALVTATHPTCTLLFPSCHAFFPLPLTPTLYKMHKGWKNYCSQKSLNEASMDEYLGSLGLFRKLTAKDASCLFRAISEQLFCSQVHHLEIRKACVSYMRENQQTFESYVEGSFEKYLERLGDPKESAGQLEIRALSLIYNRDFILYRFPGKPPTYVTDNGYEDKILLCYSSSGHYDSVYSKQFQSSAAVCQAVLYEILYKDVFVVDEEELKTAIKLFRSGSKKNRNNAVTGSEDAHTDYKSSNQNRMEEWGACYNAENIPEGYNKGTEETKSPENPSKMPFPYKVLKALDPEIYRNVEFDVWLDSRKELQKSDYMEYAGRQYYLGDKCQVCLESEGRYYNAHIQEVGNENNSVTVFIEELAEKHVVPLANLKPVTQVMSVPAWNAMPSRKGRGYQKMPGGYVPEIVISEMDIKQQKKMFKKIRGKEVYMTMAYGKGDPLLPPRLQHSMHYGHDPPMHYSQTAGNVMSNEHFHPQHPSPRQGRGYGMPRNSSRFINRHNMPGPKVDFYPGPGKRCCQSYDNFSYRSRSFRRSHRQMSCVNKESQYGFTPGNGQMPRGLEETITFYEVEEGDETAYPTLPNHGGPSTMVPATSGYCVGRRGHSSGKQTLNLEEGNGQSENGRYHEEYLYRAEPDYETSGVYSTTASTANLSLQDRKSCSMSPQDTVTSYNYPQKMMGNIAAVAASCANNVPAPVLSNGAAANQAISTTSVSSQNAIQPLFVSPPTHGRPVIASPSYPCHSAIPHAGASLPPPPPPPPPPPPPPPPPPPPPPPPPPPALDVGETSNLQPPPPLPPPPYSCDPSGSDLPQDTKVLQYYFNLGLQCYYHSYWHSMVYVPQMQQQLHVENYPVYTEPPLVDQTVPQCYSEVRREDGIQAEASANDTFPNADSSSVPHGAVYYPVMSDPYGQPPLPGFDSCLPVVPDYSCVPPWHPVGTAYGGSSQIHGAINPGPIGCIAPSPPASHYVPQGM
How it was run: (§1)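 Average log2 ratios of fragment over vehicle were obtained by unpaired t-test from global-median-normalised Spectronaut label-free quantities. Proteins with ≥2 unique peptides were included. HEK293T lysate (495 µg per sample) was treated in triplicate with fragment at 200 µM or vehicle for 3 h, then with Biotin-Ahx-Ub-VS at 0.5 µM final for 1 h, and labelled DUBs were NeutrAvidin-enriched and run by diaPASEF LC-MS/MS.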

ATXN3 = ATXN3 (UniProt P54252)
ATXN3, sequence (P54252 whole entry): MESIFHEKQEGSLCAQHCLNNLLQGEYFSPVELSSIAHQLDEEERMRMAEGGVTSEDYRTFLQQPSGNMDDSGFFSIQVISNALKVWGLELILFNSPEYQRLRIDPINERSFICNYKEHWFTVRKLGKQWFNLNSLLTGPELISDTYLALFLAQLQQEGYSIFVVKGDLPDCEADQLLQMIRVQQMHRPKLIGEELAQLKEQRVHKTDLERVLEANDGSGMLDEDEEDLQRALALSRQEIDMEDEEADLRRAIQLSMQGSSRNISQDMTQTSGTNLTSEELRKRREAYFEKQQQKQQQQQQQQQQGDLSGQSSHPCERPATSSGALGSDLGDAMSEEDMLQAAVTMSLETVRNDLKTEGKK
How it was run: as §1

BAP1 = biological target: T2, BAP1 (UniProt Q92560)
T2 sequence (whole entry): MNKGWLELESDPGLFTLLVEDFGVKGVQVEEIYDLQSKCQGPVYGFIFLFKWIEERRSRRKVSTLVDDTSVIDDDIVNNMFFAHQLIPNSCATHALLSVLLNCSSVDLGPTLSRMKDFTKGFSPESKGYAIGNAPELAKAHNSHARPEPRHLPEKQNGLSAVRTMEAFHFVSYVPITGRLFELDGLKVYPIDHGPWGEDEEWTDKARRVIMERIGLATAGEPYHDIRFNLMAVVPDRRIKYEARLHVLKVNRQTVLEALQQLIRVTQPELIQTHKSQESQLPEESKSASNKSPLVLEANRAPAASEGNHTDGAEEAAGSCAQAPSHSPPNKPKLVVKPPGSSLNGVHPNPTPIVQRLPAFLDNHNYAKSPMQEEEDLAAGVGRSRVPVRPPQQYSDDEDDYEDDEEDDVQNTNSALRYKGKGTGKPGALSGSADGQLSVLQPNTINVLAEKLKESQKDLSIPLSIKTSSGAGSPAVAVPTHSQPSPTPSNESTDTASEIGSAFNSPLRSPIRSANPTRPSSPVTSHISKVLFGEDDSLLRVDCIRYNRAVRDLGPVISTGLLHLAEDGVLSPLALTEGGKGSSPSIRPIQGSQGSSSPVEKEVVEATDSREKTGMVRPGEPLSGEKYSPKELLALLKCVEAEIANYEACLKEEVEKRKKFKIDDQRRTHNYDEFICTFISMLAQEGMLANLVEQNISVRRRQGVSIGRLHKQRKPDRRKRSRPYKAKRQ
How it was run: as §1

EIF3F = EIF3F (UniProt O00303)
EIF3F, sequence (O00303 whole entry): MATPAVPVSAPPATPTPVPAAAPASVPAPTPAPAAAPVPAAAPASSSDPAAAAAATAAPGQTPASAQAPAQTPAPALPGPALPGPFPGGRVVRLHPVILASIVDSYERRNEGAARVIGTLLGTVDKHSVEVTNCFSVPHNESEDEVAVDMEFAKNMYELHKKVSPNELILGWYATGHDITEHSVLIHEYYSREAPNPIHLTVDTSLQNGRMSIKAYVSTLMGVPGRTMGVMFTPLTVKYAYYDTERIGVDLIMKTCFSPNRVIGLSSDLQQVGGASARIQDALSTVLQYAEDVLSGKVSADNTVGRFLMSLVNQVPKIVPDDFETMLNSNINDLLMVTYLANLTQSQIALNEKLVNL
How it was run: as §1

EIF3H = EIF3H (UniProt O15372)
EIF3H, sequence (O15372 whole entry): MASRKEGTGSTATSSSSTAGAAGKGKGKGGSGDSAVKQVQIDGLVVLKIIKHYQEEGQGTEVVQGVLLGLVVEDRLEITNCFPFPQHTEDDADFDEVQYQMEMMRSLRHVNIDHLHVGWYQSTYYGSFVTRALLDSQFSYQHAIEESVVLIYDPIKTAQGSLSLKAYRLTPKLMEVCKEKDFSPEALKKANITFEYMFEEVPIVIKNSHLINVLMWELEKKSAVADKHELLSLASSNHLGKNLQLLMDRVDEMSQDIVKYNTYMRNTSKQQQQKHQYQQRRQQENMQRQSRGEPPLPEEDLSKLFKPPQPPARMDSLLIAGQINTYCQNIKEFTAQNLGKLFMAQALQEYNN
How it was run: as §1

FAM105A = biological target: T3, FAM105A (UniProt Q9NUU6)
T3 sequence (whole entry): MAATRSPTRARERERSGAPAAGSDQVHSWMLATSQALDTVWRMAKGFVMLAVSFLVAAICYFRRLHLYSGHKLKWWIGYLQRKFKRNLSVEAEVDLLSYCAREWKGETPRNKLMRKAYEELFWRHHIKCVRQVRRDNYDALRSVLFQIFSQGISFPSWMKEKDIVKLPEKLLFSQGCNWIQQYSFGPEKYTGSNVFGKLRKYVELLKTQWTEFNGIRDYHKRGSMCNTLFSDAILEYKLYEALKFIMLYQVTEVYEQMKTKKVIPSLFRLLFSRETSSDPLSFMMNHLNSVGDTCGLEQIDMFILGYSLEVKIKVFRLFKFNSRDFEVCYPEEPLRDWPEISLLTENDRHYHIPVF
How it was run: as §1

OTUB1 = OTUB1 (UniProt Q96FW1)
OTUB1, sequence (Q96FW1 whole entry): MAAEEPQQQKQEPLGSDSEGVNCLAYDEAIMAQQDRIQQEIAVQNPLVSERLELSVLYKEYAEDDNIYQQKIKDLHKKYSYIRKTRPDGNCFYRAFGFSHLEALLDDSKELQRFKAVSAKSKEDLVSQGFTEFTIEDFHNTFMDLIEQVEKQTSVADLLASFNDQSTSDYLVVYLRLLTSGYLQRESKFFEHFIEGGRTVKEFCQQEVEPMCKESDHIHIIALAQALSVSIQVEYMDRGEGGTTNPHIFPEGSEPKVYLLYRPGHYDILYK
How it was run: as §1

OTUD4 = biological target: T4, OTUD4 (UniProt Q01804)
T4 sequence (whole entry): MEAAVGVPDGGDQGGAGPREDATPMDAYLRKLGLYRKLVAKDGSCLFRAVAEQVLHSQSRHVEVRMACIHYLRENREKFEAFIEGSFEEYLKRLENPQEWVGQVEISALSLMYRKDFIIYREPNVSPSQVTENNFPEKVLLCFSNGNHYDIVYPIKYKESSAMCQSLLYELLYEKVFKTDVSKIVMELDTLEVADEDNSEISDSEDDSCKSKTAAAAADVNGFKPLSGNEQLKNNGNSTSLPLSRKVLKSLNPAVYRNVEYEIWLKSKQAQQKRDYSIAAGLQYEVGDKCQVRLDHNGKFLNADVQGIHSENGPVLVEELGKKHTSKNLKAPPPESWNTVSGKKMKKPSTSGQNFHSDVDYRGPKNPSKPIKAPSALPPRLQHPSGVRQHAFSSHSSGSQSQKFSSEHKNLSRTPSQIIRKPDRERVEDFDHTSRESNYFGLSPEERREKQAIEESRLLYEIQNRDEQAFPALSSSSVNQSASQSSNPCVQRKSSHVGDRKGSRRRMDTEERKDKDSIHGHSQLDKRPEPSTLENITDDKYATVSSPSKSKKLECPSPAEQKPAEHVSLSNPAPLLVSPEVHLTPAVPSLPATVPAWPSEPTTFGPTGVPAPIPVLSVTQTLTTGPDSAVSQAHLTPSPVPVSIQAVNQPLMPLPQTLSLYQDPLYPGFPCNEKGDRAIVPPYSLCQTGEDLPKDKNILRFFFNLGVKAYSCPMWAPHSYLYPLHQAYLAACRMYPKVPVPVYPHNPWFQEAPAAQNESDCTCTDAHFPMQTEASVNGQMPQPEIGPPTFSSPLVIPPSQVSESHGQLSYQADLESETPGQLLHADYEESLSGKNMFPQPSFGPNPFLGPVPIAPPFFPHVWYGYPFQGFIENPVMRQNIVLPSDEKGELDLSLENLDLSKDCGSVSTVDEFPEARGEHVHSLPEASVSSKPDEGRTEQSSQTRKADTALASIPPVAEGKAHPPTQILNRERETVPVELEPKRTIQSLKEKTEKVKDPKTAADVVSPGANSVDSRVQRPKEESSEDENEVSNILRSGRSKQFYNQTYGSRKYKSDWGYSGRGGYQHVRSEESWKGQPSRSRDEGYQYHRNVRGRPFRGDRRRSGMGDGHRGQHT
How it was run: as §1

OTUD5 = biological target: T5, OTUD5 (UniProt Q96G74)
T5 sequence (whole entry): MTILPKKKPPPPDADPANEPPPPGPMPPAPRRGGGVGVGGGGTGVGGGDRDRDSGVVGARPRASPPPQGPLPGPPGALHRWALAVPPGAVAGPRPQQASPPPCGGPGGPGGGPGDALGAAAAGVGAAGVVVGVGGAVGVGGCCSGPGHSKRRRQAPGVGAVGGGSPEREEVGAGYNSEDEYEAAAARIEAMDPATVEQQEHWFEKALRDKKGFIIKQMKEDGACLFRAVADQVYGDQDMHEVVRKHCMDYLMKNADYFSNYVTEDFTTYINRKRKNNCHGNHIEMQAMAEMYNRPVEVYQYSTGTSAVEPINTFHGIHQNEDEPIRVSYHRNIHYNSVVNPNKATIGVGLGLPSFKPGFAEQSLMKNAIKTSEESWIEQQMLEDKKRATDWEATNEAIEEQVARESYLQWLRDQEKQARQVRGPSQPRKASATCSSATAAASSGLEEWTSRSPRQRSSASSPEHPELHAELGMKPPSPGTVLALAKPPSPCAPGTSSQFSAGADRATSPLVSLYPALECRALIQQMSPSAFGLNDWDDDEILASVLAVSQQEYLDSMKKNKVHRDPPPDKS
How it was run: as §1

Compound | log2 ratio of Biotin-Ahx-Ub-VS probe labelling (ALG13) | log2 ratio of Biotin-Ahx-Ub-VS probe labelling (ATXN3) | log2 ratio of Biotin-Ahx-Ub-VS probe labelling (BAP1) | log2 ratio of Biotin-Ahx-Ub-VS probe labelling (EIF3F) | log2 ratio of Biotin-Ahx-Ub-VS probe labelling (EIF3H) | log2 ratio of Biotin-Ahx-Ub-VS probe labelling (FAM105A) | log2 ratio of Biotin-Ahx-Ub-VS probe labelling (OTUB1) | log2 ratio of Biotin-Ahx-Ub-VS probe labelling (OTUD4) | log2 ratio of Biotin-Ahx-Ub-VS probe labelling (OTUD5)
Cc1nc(CNC(=O)CCl)c2ccccn12.Cl | -0.085 | -0.101 | -0.847 | -0.26 | 0.233 | -0.142 | -0.107 | -0.199 | -0.159
O=C(CCl)N1c2ccccc2NC(=O)C12CCCC2 | -0.0909 | -0.311 | -0.609 | -0.0311 | 0.277 | 0.141 | -0.478 | -0.196 | -0.711
COc1ccc(Cl)cc1NC(=O)CCl | 0.166 | -0.592 | -1.61 (active) | -0.594 | 0.0551 | -0.287 | -0.497 | -0.484 | -0.638
O=C(CCl)N1CCN(c2nc3ccccc3o2)CC1 | 0.254 | -1.05 (active) | -1.05 (active) | -0.704 | -0.664 | 0.0333 | 0.0507 | -0.141 | -0.83
NC(=O)C(Cc1ccccc1)NC(=O)CCl (configuration not stated) | 0.0325 | -0.279 | -2.01 (active) | 0.127 | -0.254 | -0.0569 | 0.128 | -0.451 | -0.216
O=C(CCl)N1CCC(C(=O)N2CCCC2)CC1 | 0.141 | -0.319 | -0.206 | -0.123 | -0.0247 | -0.324 | -0.0283 | 0.178 | -0.137
Cc1cnc2[nH]cc(CCNC(=O)CCl)c2c1 | -0.0473 | -0.0726 | -1 (active) | -0.228 | 0.13 | -0.55 | 0.0416 | -0.139 | -0.26
O=C(CCl)NC1CCC(C(F)(F)F)CC1 (configuration not stated) | 0.187 | -0.373 | -1.11 (active) | -0.798 | -0.225 | -0.0674 | 0.207 | -0.576 | -0.288
